Source: PubChem BioAssay (NCI)
Compounds without any hit were thinned out: in the full panel of roughly 79,000, 15% have a hit. Activity calls are given as the source filed them. Rule as the data show it: active = growth inhibition above about 70%; inactive = the rest.

Columns and labels:
[1] = NCI Yeast Anticancer Drug Screen. Data for the wt1 strain (AID 149);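 also: 0% = growth of vehicle-treated wt1 cultures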; conditions: S. cerevisiae wt1 strain (SPY 50644) growth inhibition, hits give high values
Outline: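 Measured: growth of wt1 yeast under compound versus vehicle treatment, reported as inhibition.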

[2] = NCI Yeast Anticancer Drug Screen. Data for the rad50EPP+ strain (AID 151);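 also: 0% = growth of vehicle-treated control cultures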; conditions: S. cerevisiae rad50 mutant strain, hits give high values
Outline: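 Compounds were applied to the rad50EPP+ yeast strain, which bears a defined DNA repair alteration, and growth inhibition was determined relative to vehicle-treated cultures.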

[3] = NCI Yeast Anticancer Drug Screen. Data for the mgt1 strain (AID 153); conditions: S. cerevisiae mgt1 mutant growth inhibition, hits give high values
Outline: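 Strain: mgt1 yeast, one of a set carrying defined DNA damage repair or cell cycle control alterations. Compound-treated growth compared with vehicle.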

[4] = NCI Yeast Anticancer Drug Screen. Data for the rad50 strain (AID 155);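 also: 0% = growth of vehicle-only cultures of the same strain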; conditions: S. cerevisiae rad50 strain growth inhibition, hits give high values
Outline: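 Growth of the mutant yeast was measured after compound exposure and referenced to vehicle-treated cultures.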

[5] = NCI Yeast Anticancer Drug Screen. Data for the mec2-1 strain (AID 157); conditions: S. cerevisiae mec2-1 strain, hits give high values
Outline: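 Strain: mec2-1 (DNA repair/cell cycle alteration). Compound exposure, then growth measured; inhibition expressed relative to vehicle.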

[6] = NCI Yeast Anticancer Drug Screen. Data for the rad14 strain (AID 159);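 also: 0% = growth of vehicle-treated control cultures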; conditions: S. cerevisiae rad14 strain growth inhibition, hits give high values
Outline: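 Here, inhibition of yeast growth was measured after compound exposure, using a strain with a genetic defect in DNA damage repair and vehicle-treated cultures as the reference.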

[7] = NCI Yeast Anticancer Drug Screen. Data for the sgs1 mgt1 strain (AID 161);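 also: 0% = growth of cultures given vehicle only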; conditions: S. cerevisiae sgs1 mgt1 strain, hits give high values
Outline: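 Genetically altered yeast, compound exposure, growth inhibition relative to vehicle.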

[8] = NCI Yeast Anticancer Drug Screen. Data for the CLN2oe strain (AID 163);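 also: 0% = growth of vehicle-only control cultures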; conditions: S. cerevisiae CLN2oe strain, hits give high values
Outline: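 Growth of a genetically modified yeast strain is measured after compound exposure and compared with cultures given vehicle alone.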

[9] = NCI Yeast Anticancer Drug Screen. Data for the cln2 rad14 strain (AID 165);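 also: 0% = growth equal to vehicle treated cultures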; conditions: S. cerevisiae cln2 rad14 strain, hits give high values
Outline: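 Compounds are applied to the cln2 rad14 yeast strain, and growth is then compared with that of vehicle-treated cultures to give inhibition.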

[10] = NCI Yeast Anticancer Drug Screen. Data for the bub3 strain (AID 167); conditions: S. cerevisiae bub3 mutant strain, hits give high values
Outline: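 Whole-cell yeast assay. The mutant strain was incubated with compounds, and growth inhibition was determined by comparison with vehicle-treated cells.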

[11] = NCI Yeast Anticancer Drug Screen. Data for the mlh1 strain (AID 171);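 also: 0% = growth of vehicle-treated control cultures of the same strain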; conditions: S. cerevisiae mlh1 strain growth inhibition, hits give high values
Outline: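 Growth of the mutant yeast strain after compound exposure, expressed as inhibition relative to vehicle-only controls.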

[12] = NCI Yeast Anticancer Drug Screen. Data for the sgs1 strain (AID 173);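 also: 0% = growth of vehicle-only control cultures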; conditions: S. cerevisiae sgs1 mutant, hits give high values
Outline: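 Growth of a yeast strain bearing a defined genetic alteration is measured after compound treatment. Inhibition is expressed relative to vehicle-only controls.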

[13] = NCI Yeast Anticancer Drug Screen. Data for the mlh1 rad18 strain (AID 175); conditions: S. cerevisiae mlh1 rad18 strain growth inhibition, hits give high values
Outline: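 Read-out is yeast growth inhibition, calculated against vehicle-only controls. The compound was applied to a strain engineered with DNA damage repair alterations.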

[14] = NCI Yeast Anticancer Drug Screen. Data for the rad18 strain (AID 177); conditions: S. cerevisiae rad18 mutant growth inhibition, hits give high values
Outline: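 Growth of the mutant yeast strain after compound exposure, normalised to vehicle-only cultures.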

[15] = at 5.0 µM (retest, dose inferred, filed as 0.5)
[16] = at 50.0 µM (retest, dose inferred, filed as 5.0)

Measured: growth inhibition

Oc1ccc(Br)cc1C=Nc1cccc(C(F)(F)F)c1
active: [1]; at 33.0 µM 91% | [1]; at 100.0 µM 97% | [3]; at 11.0 µM 75% | [3]; at 33.0 µM 96% | [3]; at 100.0 µM 97% | [4]; at 33.0 µM 91% | [4]; [16] 92% | [4]; at 50.0 µM 70.5% | [4]; at 100.0 µM 97% | [5]; at 33.0 µM 97% | [5]; [16] 97% | [5]; at 50.0 µM 85.5% | [5]; at 100.0 µM 97% | [6]; at 11.0 µM 91% | [6]; at 33.0 µM 97% | [6]; at 100.0 µM 97% | [7]; at 50.0 µM 81.7% | [9]; [16] 86% | [10]; [16] 94% | [10]; at 50.0 µM 88.2% | [11]; at 33.0 µM 96% | [11]; at 100.0 µM 97% | [12]; at 33.0 µM 94% | [12]; at 100.0 µM 97% | [13]; [16] 97% | [14]; at 33.0 µM 83% | [14]; at 100.0 µM 97%
inactive: [1]; at 1.2 µM -2% | [1]; at 3.7 µM -7% | [1]; at 11.0 µM 9% | [2]; at 1.2 µM 0% | [2]; at 3.7 µM 4% | [2]; at 11.0 µM 10% | [2]; at 33.0 µM 30% | [2]; at 100.0 µM 64% | [3]; at 1.2 µM -2% | [3]; at 3.7 µM 21% | [4]; at 1.2 µM -28% | [4]; at 3.7 µM -20% | [4]; [15] 16% | [4]; at 11.0 µM 32% | [5]; at 1.2 µM 3% | [5]; at 3.7 µM -7% | [5]; [15] -17% | [5]; at 11.0 µM 59% | [6]; at 1.2 µM 6% | [6]; at 3.7 µM 13% | [7]; [15] 1% | [7]; [16] 63% | [8]; at 1.2 µM -4% | [8]; at 3.7 µM -1% | [8]; at 11.0 µM -1% | [8]; at 33.0 µM 1% | [8]; at 100.0 µM 25% | [9]; [15] 28% | [9]; at 50.0 µM 61% | [10]; at 1.2 µM -6% | [10]; at 3.7 µM -1% | [10]; [15] 42% | [10]; at 11.0 µM -5% | [10]; at 33.0 µM 0% | [10]; at 100.0 µM 28% | [11]; at 1.2 µM -1% | [11]; at 3.7 µM 17% | [11]; at 11.0 µM 68% | [12]; at 1.2 µM 14% | [12]; at 3.7 µM 10% | [12]; at 11.0 µM 65% | [13]; [15] 48% | [13]; at 50.0 µM 66.9% | [14]; at 1.2 µM -15% | [14]; at 3.7 µM -12% | [14]; at 11.0 µM 16%

CCOc1nc(OCC)nc(-c2cccn2-c2ccccc2)n1
active: [1]; at 100.0 µM 94% | [3]; at 100.0 µM 96% | [4]; [15] 85% | [4]; [16] 100% | [4]; at 50.0 µM 70.3% | [4]; at 100.0 µM 92% | [5]; [15] 93% | [5]; [16] 100%
inactive: [1]; at 1.2 µM -19% | [1]; at 3.7 µM -22% | [1]; at 11.0 µM -13% | [1]; at 33.0 µM -11% | [2]; at 1.2 µM 1% | [2]; at 3.7 µM 5% | [2]; at 11.0 µM 23% | [2]; at 33.0 µM 12% | [2]; at 100.0 µM 40% | [3]; at 1.2 µM 1% | [3]; at 3.7 µM 8% | [3]; at 11.0 µM 6% | [3]; at 33.0 µM 25% | [4]; at 1.2 µM 7% | [4]; at 3.7 µM 40% | [4]; at 11.0 µM 35% | [4]; at 33.0 µM 26% | [5]; at 1.2 µM -4% | [5]; at 3.7 µM 9% | [5]; at 11.0 µM -6% | [5]; at 33.0 µM 12% | [5]; at 50.0 µM 59.7%
